From PubChem BioAssay (NCI)
Compounds without any hit were thinned out: in the full panel of roughly 83,000, 20% have a hit.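 Interpretation: 100, growth as untreated; towards 0, rising growth inhibition; 0, no net growth; 0 to -100, cell death. Compounds scoring below 10 were considered active.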 The source made the active and inactive calls.

The compounds below were run on SK-MEL-28 melanoma (assay: NCI-60 one-dose screen, 48 h (100 = growth as untreated, 0 = no growth, -100 = all killed)). Details: 10 µM unless noted.

Row | SMILES | growth
1 | C=C(C)[C@@H]1CC[C@]2(C)[C@H](C=CC3=C4C[C@@](C)(CO)CC[C@]4(C)CC[C@]32C)[C@@]1(C)CCCN | -79.8% (active)
2 | N#Cc1ccc(O)c(C2=NCC(c3ccc(-c4ccccc4)cc3)O2)c1 (stereo unspecified) | 23.7% (inactive)
3 | CC[C@H](Nc1nc(N)nc(C)c1C#N)c1nc2cccc(CN(C)c3ncc(C(=O)NO)cn3)c2c(=O)n1-c1ccccc1 | 6.03% (active)
4 | Nc1[nH]nc2nc(-c3ccccc3)n3c4ccccc4nc3c12 | 117% (inactive)
5 | COc1ccc(/C=N/NC(=O)Cn2c(-c3ccc(S(C)(=O)=O)cc3)nc3ccccc32)cc1 | 102% (inactive)
6 | C=C1C(=O)O[C@H]2[C@H]1CC/C(COC(=O)/C=C\C(=O)NCc1ccc(Cn3c(=O)sn(CCCCl)c3=O)cc1)=C\CC[C@@]1(C)O[C@@H]21 | 100% (inactive)
